# Data taken from paper PMC7862700, “An all-to-all approach to the identification of sequence-specific readers for epigenetic DNA modifications on cytosine”.
# Legend:
# Test in all cases: DAPPL (digital affinity profiling via proximity ligation, sequencing); 10 mM Tris-HCl pH 7.5, 50 mM NaCl, 1 mM DTT, 4% glycerol, room temperature, 30 min; GST-TFs on glutathione beads, 16-mer random dsDNA library, 0.1% formaldehyde crosslink after washing; high values mean tight binding
# ETV5 = ETV5 (Homo sapiens, UniProt P41161 1-510); conditions: protein: recombinant; tags: N-terminal GST; dsDNA, one strand shown
# In short: (§1)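 Each value of binding signal is a hexamer's read frequency for a factor divided by the same hexamer's frequency in the tag-only sample. Barcoded, bead-captured GST fusions of human transcription factors made in yeast were pooled with that sample and incubated with 200 nmole of a random double-stranded 16-mer DNA library in Tris/NaCl/DTT/glycerol buffer at room temperature for 30 min. Washing, 0.1% formaldehyde crosslinking, proximity ligation, PCR and Illumina NextSeq500 sequencing followed.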
# HSF1 = HSF1 (Homo sapiens, UniProt Q00613 1-529); conditions: protein: recombinant; tags: N-terminal GST; chain copies: 3; dsDNA, one strand shown
# In short: as §1
# SPIC = target: T1, SPIC (Homo sapiens, UniProt Q8N5J4 1-248); conditions: protein: recombinant; tags: N-terminal GST; dsDNA, one strand shown
# T1 sequence: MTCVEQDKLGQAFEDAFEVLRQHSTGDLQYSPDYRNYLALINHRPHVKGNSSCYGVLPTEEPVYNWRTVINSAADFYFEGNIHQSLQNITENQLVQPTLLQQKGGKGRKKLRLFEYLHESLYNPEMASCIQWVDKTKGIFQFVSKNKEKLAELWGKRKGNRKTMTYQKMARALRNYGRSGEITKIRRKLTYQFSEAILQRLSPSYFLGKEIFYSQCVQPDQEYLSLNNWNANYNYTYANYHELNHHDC
# In short: as §1
# ELF4 = ELF4 (Homo sapiens, UniProt Q99607 1-663); conditions: protein: recombinant; tags: N-terminal GST; dsDNA, one strand shown
# In short: as §1
# ELK4 = target: T2, ELK4 (Homo sapiens, UniProt P28324-2 1-405); conditions: protein: recombinant; tags: N-terminal GST; dsDNA, one strand shown
# T2 sequence: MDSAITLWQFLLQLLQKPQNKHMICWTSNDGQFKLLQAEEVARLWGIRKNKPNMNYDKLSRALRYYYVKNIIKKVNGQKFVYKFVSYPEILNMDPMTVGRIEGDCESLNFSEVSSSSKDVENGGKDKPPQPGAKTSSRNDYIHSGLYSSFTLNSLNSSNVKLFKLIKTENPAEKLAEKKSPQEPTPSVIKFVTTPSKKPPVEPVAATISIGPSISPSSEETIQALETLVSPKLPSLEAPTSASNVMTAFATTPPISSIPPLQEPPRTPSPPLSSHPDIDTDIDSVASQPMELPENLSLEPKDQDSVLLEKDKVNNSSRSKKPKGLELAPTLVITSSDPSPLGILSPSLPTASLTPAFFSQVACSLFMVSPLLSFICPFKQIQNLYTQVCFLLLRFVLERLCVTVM
# In short: as §1
# ETV2 = target: T3, ETV2 (Homo sapiens, UniProt O00321 1-342); conditions: protein: recombinant; tags: N-terminal GST; dsDNA, one strand shown
# T3 sequence: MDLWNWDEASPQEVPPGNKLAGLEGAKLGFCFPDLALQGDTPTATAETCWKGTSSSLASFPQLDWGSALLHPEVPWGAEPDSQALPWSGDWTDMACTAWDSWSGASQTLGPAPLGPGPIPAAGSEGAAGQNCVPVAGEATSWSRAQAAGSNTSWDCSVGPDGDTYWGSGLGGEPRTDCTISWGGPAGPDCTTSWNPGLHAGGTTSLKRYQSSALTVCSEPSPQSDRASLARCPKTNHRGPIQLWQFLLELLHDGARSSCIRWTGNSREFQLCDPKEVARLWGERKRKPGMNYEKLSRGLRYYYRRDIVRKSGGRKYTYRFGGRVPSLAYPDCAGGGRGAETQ
# In short: as §1
# ELF3 = target: T4, ELF3 (Homo sapiens, UniProt P78545 1-371); conditions: protein: recombinant; tags: N-terminal GST; dsDNA, one strand shown
# T4 sequence: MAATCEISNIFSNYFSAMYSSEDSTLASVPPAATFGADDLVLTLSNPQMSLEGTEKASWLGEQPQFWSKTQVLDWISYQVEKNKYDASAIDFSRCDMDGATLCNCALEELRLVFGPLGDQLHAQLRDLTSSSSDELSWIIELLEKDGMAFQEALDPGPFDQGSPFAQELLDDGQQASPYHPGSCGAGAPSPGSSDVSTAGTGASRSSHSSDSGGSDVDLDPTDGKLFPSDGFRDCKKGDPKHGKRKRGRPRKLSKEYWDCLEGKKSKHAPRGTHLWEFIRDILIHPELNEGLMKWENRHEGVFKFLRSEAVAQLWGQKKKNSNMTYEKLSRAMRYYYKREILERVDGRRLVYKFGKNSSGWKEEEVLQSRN
# In short: as §1
# CRX = CRX (Homo sapiens, UniProt O43186 1-299); conditions: protein: recombinant; tags: N-terminal GST; dsDNA, one strand shown
# In short: as §1
# ETV1 = ETV1 (Homo sapiens, UniProt P50549 1-477); conditions: protein: recombinant; tags: N-terminal GST; dsDNA, one strand shown
# In short: as §1
# ERF = target: T5, ERF (Homo sapiens, UniProt P50548 1-548); conditions: protein: recombinant; tags: N-terminal GST; dsDNA, one strand shown
# T5 sequence: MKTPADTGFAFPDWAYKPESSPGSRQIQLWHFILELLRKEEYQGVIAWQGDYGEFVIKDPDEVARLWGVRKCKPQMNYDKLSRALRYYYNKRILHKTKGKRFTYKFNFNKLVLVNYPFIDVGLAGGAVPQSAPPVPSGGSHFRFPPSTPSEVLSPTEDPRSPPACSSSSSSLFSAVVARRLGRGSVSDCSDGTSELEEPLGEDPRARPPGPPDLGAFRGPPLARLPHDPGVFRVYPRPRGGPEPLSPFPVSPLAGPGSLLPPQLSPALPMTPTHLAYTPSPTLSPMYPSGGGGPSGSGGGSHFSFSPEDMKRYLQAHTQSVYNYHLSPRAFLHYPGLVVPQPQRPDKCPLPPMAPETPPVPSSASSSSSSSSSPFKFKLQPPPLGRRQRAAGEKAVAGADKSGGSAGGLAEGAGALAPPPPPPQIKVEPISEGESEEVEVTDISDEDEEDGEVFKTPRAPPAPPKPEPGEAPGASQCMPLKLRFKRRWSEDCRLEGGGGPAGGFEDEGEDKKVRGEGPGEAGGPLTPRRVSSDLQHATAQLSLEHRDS
# In short: as §1
# ETV3L = target: T6, ETV3L (Homo sapiens, UniProt Q6ZN32 1-361); conditions: protein: recombinant; tags: N-terminal GST; dsDNA, one strand shown
# T6 sequence: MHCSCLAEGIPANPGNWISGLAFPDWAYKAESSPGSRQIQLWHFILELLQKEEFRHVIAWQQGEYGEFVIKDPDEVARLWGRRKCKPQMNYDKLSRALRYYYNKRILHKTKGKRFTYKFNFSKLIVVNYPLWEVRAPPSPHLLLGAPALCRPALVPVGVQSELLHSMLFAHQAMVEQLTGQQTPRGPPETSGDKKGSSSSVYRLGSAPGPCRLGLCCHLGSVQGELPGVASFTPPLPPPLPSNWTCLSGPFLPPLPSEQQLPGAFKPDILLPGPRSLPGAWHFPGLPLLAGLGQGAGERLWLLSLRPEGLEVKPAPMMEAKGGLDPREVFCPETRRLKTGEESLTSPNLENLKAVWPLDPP
# In short: as §1
# ETS2 = target: T7, ETS2 (Homo sapiens, UniProt P15036 1-469); conditions: protein: recombinant; tags: N-terminal GST; dsDNA, one strand shown
# T7 sequence: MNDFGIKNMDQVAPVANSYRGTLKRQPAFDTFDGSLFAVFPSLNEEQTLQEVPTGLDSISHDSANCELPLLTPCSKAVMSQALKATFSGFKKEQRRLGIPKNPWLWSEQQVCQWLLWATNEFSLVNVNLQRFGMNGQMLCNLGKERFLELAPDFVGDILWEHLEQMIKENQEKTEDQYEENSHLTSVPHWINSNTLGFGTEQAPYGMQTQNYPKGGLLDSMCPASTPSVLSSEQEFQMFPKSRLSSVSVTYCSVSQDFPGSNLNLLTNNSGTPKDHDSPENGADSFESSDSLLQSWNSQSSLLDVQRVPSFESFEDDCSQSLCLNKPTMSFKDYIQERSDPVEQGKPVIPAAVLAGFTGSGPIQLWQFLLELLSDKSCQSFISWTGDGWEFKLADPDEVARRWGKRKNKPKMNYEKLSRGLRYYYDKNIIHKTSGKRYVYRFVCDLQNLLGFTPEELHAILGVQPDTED
# In short: as §1
# SPDEF = target: T8, SPDEF (Homo sapiens, UniProt O95238 1-335); conditions: protein: recombinant; tags: N-terminal GST; dsDNA, one strand shown
# T8 sequence: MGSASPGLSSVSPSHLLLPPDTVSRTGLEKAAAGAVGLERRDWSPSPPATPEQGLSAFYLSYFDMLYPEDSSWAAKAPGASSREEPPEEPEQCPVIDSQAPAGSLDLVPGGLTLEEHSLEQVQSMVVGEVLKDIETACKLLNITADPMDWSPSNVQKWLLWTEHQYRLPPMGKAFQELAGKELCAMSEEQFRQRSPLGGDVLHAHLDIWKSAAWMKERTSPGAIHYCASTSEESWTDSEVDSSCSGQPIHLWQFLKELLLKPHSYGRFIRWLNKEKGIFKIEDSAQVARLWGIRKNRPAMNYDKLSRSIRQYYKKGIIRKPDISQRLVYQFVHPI
# In short: as §1
# ETV7 = target: T9, ETV7 (Homo sapiens, UniProt Q9Y603 1-341); conditions: protein: recombinant; tags: N-terminal GST; dsDNA, one strand shown
# T9 sequence: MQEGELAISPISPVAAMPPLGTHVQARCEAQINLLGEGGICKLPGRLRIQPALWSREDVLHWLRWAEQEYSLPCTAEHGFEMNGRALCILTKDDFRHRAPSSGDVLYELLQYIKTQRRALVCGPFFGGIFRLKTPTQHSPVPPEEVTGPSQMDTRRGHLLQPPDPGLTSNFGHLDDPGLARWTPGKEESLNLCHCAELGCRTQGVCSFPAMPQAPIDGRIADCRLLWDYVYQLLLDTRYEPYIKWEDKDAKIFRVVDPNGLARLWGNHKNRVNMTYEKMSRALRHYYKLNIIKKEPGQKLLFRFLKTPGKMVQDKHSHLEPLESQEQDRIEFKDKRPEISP
# In short: as §1
# ELF5 = target: T10, ELF5 (Homo sapiens, UniProt Q9UKW6-2 1-255); conditions: protein: recombinant; tags: N-terminal GST; dsDNA, one strand shown
# T10 sequence: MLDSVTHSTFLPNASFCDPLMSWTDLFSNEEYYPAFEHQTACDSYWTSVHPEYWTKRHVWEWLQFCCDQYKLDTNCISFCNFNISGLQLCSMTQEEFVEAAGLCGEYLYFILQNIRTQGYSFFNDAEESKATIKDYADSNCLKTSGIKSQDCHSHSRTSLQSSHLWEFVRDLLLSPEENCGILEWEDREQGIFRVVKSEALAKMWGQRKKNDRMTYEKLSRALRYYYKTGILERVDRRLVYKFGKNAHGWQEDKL
# In short: as §1
# ETV3 = target: T11, ETV3 (Homo sapiens, UniProt P41162-2 1-143); conditions: protein: recombinant; tags: N-terminal GST; dsDNA, one strand shown
# T11 sequence: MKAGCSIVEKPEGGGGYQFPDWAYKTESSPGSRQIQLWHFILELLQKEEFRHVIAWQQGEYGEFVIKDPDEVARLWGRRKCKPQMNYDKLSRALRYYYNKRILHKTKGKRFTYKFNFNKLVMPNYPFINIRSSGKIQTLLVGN
# In short: as §1
# ETV6 = ETV6 (Homo sapiens, UniProt P41212 1-452); conditions: protein: recombinant; tags: N-terminal GST; dsDNA, one strand shown
# In short: as §1
# ETV1, sequence (P50549 whole entry): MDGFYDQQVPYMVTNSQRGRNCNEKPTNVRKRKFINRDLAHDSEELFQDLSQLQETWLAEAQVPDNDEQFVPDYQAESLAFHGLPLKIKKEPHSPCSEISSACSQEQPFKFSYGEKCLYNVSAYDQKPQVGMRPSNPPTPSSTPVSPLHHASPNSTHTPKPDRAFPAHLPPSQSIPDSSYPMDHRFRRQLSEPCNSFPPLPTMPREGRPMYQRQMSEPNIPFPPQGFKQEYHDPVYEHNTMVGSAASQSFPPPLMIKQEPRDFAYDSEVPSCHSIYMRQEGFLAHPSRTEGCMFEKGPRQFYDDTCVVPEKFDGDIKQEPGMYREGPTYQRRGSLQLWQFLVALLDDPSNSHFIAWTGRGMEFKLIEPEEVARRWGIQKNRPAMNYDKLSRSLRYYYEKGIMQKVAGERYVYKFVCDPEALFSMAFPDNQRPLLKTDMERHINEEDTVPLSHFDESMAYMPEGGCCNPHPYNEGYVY
# ETV6, sequence (P41212 whole entry): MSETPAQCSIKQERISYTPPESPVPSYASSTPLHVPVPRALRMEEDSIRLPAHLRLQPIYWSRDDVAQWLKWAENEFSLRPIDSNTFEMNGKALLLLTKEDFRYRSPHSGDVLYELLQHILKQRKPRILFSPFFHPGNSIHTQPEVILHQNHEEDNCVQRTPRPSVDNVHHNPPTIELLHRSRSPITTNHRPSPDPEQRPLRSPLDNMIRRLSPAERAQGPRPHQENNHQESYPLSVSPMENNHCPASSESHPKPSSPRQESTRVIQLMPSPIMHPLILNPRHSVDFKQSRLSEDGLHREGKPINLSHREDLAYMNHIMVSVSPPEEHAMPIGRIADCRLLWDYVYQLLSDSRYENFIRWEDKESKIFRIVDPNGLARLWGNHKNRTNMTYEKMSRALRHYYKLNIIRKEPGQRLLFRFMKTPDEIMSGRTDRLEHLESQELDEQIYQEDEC
# CRX, sequence (O43186 whole entry): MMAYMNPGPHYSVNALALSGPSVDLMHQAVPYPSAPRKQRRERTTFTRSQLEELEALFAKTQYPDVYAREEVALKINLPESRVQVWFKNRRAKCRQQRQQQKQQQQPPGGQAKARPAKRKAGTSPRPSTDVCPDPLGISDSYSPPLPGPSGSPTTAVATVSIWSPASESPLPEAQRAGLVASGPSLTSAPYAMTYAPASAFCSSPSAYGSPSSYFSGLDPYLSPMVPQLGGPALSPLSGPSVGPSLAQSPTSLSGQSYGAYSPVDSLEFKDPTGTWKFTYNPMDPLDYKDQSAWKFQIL
# ETV5, sequence (P41161 whole entry, the tested form may be a part): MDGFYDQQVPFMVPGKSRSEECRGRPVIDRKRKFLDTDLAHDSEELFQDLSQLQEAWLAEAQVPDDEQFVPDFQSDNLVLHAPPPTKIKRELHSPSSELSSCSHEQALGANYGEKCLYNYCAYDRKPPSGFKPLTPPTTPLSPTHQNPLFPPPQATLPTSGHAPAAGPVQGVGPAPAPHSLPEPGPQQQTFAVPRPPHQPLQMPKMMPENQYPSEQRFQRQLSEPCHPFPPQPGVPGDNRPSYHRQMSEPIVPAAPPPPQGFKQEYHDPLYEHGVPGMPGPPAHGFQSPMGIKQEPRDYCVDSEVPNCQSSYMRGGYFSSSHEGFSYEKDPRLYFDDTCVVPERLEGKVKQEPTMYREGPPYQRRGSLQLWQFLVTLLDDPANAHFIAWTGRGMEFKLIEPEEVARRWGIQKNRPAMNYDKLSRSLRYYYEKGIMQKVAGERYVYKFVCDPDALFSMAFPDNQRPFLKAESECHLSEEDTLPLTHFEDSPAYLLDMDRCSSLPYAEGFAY
# HSF1, sequence (Q00613 whole entry): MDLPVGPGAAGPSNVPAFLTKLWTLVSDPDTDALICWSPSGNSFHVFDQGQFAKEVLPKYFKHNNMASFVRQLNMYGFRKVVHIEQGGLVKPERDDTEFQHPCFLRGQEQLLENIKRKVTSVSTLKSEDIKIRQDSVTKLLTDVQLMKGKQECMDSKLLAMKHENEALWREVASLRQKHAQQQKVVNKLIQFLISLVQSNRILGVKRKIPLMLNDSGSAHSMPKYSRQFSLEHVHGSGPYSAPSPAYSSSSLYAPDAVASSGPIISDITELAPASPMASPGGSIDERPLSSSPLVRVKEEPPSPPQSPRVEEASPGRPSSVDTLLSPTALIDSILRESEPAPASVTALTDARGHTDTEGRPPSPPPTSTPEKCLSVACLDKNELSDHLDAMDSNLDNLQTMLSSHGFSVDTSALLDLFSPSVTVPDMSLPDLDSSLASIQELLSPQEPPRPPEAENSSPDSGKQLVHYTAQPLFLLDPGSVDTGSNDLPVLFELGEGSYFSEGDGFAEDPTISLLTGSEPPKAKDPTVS
# ELF4, sequence (Q99607 whole entry): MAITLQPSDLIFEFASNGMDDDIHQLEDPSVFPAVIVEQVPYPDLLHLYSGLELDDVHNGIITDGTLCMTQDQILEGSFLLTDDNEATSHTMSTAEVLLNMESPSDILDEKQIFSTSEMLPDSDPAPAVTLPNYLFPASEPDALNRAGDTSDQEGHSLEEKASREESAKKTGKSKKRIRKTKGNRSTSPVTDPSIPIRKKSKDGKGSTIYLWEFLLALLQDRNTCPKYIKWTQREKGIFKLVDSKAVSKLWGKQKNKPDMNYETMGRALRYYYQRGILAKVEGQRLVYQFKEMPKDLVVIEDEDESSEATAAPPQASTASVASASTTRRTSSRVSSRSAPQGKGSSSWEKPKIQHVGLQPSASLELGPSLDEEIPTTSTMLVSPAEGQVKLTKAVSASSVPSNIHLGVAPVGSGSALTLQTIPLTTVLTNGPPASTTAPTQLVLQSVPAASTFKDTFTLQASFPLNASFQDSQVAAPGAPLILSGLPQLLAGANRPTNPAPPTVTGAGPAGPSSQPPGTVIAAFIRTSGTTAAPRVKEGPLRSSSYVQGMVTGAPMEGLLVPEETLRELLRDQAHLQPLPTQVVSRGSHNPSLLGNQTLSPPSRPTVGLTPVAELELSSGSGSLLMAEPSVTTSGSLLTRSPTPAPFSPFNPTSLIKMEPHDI
sequence,measurement,setting,value
TAGAAG,binding signal,ETV5,"1.08 fold enrichment (6-mer frequency, TF over GST control)"
same,binding signal,HSF1,"2.77 fold enrichment (6-mer frequency, TF over GST control)"
same,binding signal,SPIC,"1.31 fold enrichment (6-mer frequency, TF over GST control)"
same,binding signal,ELF4,"1.19 fold enrichment (6-mer frequency, TF over GST control)"
same,binding signal,ELK4,"1.16 fold enrichment (6-mer frequency, TF over GST control)"
same,binding signal,ETV2,"1.18 fold enrichment (6-mer frequency, TF over GST control)"
same,binding signal,ELF3,"1.18 fold enrichment (6-mer frequency, TF over GST control)"
same,binding signal,CRX,"1.72 fold enrichment (6-mer frequency, TF over GST control)"
same,binding signal,ETV1,"1.06 fold enrichment (6-mer frequency, TF over GST control)"
same,binding signal,ERF,"1.42 fold enrichment (6-mer frequency, TF over GST control)"
same,binding signal,ETV3L,"1.17 fold enrichment (6-mer frequency, TF over GST control)"
same,binding signal,ETS2,"1.12 fold enrichment (6-mer frequency, TF over GST control)"
same,binding signal,SPDEF,"1.06 fold enrichment (6-mer frequency, TF over GST control)"
same,binding signal,ETV7,"1.24 fold enrichment (6-mer frequency, TF over GST control)"
same,binding signal,ELF5,"1.12 fold enrichment (6-mer frequency, TF over GST control)"
same,binding signal,ETV3,"1.12 fold enrichment (6-mer frequency, TF over GST control)"
same,binding signal,ETV6,"1.17 fold enrichment (6-mer frequency, TF over GST control)"
